# This is part of a sample that, as a whole, favours compounds with a hit. Of some 83,000 tested, about 20% had one in any assay.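 Percent growth is the endpoint: 0 to 100 indicates growth inhibition (40 means 60% inhibition), 0 means no net growth, and negative values indicate cell death.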 Active and inactive are the calls of the source. How the source made its calls: active means growth percent below 10; inactive means the rest.
# System: HL-60(TB) leukemia
# Assay: NCI-60 one-dose screen, 48 h (100 = growth as untreated, 0 = no growth, -100 = all killed)
# Conditions: 10 µM unless noted
row,Compound,growth
1,Cc1ccc(-c2nc(/C=C3/C(=O)Nc4ccc(F)cc43)c3ccccn23)cc1,110% (inactive)
2,COc1ccc2sc3c(NCCO)nc4ccccc4c3c(=O)c2c1,104% (inactive)
3,Oc1[nH]c2ccccc2c1/C=c1/cc2c(c(-c3ccc(F)cc3)n1)=Nc1ccccc1-2,-39.1% (active)
4,CC(C)/C=C/CC[C@](C)(O)[C@H]1CC[C@]2(C)[C@@H]1CC[C@@H]1[C@@]3(C)C/C(=C/c4cccc(C(F)(F)F)c4)C(=O)C(C)(C)[C@@H]3CC[C@]12C,92.9% (inactive)
5,O=C1/C(=C/c2ccc([N+](=O)[O-])o2)Oc2ccc(Cl)cc21,-21.3% (active)
6,Cc1nn(-c2ccc(Cl)cc2)c(=O)n1CCN1CCOCC1,105% (inactive)
7,c1ccc([P+](CCC[P+](c2ccccc2)(c2ccccc2)c2ccccc2)(c2ccccc2)c2ccccc2)cc1,30.5% (inactive)
8,CCOC(=O)c1cnc2ccc(Br)cc2c1Nc1cccc(S(N)(=O)=O)c1,99.5% (inactive)
9,COc1cc2nc(-c3ccc(Cl)cc3)cc(OCCCN3CCCC3)c2cc1OC,32.4% (inactive)
10,O=C(Cc1ccc(F)c(F)c1)Nc1cc(C2(C(F)(F)F)CC2)nn1Cc1ccccc1,11.9% (inactive)
11,C[C@@H]1CN(c2cnc(C(=O)Nc3cc(F)cc4cccnc34)cn2)C[C@H](C)N1,82.4% (inactive)
12,CC(=O)O[C@H]1C(=O)[C@@]2(C)[C@H]([C@H](OC(=O)c3ccccc3)[C@]3(O)C[C@H](OC(=O)[C@H](OC(=O)CCC(=O)OC4CCC(S/N=C(N)/N=C(\N)N(C)C)CC4)[C@@H](NC(=O)c4ccccc4)c4ccccc4)C(C)=C1C3(C)C)[C@]1(OC(C)=O)CO[C@@H]1C[C@@H]2O (some centres not stated),7.49% (active)
13,Cc1[nH]c(N=Nc2ccccc2)nc1N=Nc1ccccc1,8.83% (active)
14,O=C(Cc1ccc(/C=C/C(=O)c2ncc[nH]2)cc1)Nc1ccc(Cl)cc1,-14.5% (active)
15,Nc1cc2c(cc1Br)[nH]c(=O)c1ccccc12,91% (inactive)
16,C/C=C(\C)C(C(=O)NC1CCCCC1)N(C(=O)C1CCc2cc(F)ccc2O1)c1ccc([N+](=O)[O-])cc1 (configuration not stated),82.4% (inactive)
17,COc1ccc(/C=C/C(=O)c2cc3c(N)c(C(=O)Nc4ccc(OC)cc4)sc3nc2C)cc1,2.26% (active)
18,OCC1OC(OC2C(O)C(CO)OC2(CO)OC2OC(CO)C(O)C(O)C2O)C(O)C(O)C1O (configuration not stated),129% (inactive)
19,COc1cc2nc(Nc3cccc(F)c3)nc(Nc3cc(C)[nH]n3)c2cc1OC,-54% [20 µM] (active)
20,COc1ccc(C2=NOC(CC(=O)N(CCO)CCO)C2)cc1OC1CCCC1 (configuration not stated),110% (inactive)
21,Clc1ccc2c(c1)N(C1CCCN(Cc3ccccc3)C1)c1ccccc1S2 (configuration not stated),28.5% (inactive)
22,CCO/C=N/NC(=O)c1ccncc1,102% (inactive)
23,COc1ccc(/C=C(\C#N)n2nnc3ccccc32)cc1,-13% (active)
24,OC(c1cc2cc(Cl)ccc2c2cc(C(F)(F)F)ccc12)C1CCCCN1 (configuration not stated),-61.1% (active)
25,CC1(C)CN(c2cnc(C(=O)Nc3cc(F)cc4cccnc34)cn2)CCN1,11.7% (inactive)
26,COc1cc(NC2CCCCC2O)c2nc(-c3ccc(Cl)cc3)ccc2c1 (configuration not stated),81.9% (inactive)
27,O=C1CC2C=CCN2C=C1NC(=O)c1ccccc1 (configuration not stated),100% (inactive)
